Measured values as given in PubChem BioAssay AID624297 (National Center for Advancing Translational Sciences (NCATS), 2012).
About 6,200 (1.8%) of roughly 340,000 compounds were called active. Inconclusive results (about 10%) are left out. This excerpt belongs to a sample that is enriched for actives. Values without a mark were called inactive. The call rests on the fitted dose curve; in most records, active means well fitted activation curve with a large enough effect; inconclusive means small, poorly fitted or top-dose-only effect; inactive means no such curve, though single readings can be large or run the other way.

assay: A quantitative high throughput screen for small molecules that induce DNA re-replication in SW480 colon adenocarcinoma cells.; further: nearly all actives have a fitted effect of over 55% in size; on re-replication activation: % of control where 0% means no effect; settings: Hoechst DNA content imaging, 48 h; series mostly up to 46.1 µM; re-replication activation: at the top concentration
Source text: H Molecular Libraries Probe Production Network [MLPCN] NIH Chemical Genomics Center [NCGC] MLPCN Grant: Fast Track K99 CA136555 Assay Provider: Melvin DePamphilis, NICHD, NIH Assay Overview Eukaryotic cells normally restrict genome duplication to once per cell division. When this process is aberrant, DNA re-replication occurs when cells reinitiate DNA replication before the first round of replication is complete. DNA re-replication induces the DNA damage response, arrests cell proliferation, and triggers apoptosis. The cell cycle components cyclin A, Cdt-1, Cdc6 and geminin are critical regulators of this process and their misregulation results in DNA re-replication in normal and cancer cells. To identify compounds that induce re-replication in normal cells, an image-based assay was used to measure DNA content of nuclei, as detected by the fluorescent DNA binding dye, Hoechst. Cell nuclei were imaged by a fluorescence scanning plate imager and compounds that induce DNA re-replication were identified by the increase of nuclei with elevated fluorescence intensity
For screening, 250 cells in 5 uL/well were dispensed into black clear 1536-well plates (Aurora) using a solenoid-based dispenser. Following transfer of 23 nL compound or DMSO vehicle by a pin tool, the plates were incubated 48 hr at 37 C and 5% CO2. After addition of 1 uL/well Hoescht stain, the plates were incubated 40 min at 37 C, 5% CO2 and total intensity of fluorescent objects (nuclei) were enumerated by an Acumen Explorer Ex3 (TTP LabTech) fluorescence scanning plate imager (405 nm excitation, 500-530 nm emission). Keywords: NIH Roadmap, MLPCN, MLI, MLSMR, qHTS, NCGC, DNA replication, cancer
Potency means the concentration at half of the fitted maximal effect.

Compound | re-replication activation | Potency
CC1CN(Cc2ccccc2)C(=S)NC1=O (stereo not drawn) | -6.62% | 
O=C(NC(Nc1nc2ccc([N+](=O)[O-])cc2s1)(C(F)(F)F)C(F)(F)F)c1ccccc1 |  | 20.6 µM (active)
Cc1cccc(C(=O)NCC(=O)OCC(=O)N2CC3(C)CC2CC(C)(C)C3)c1 (stereo not drawn) | 6.03% | 
CCOc1cc(C=NNC(=O)CCCC(=O)NN=Cc2ccc(O)c(OCC)c2)ccc1O | -6.49% | 
CCCCCCSc1ccc([C@@H]2[C@H]3C(=O)N(CC)C(=O)[C@H]3[C@]3(C(=O)OC)CCCCN23)cc1 | 10.7% | 
CCNC(=S)N1CCN(S(=O)(=O)c2ccc(Cl)s2)CC1 | 6.77% | 
CC[C@]12c3[nH]c4cc(CCC(=O)N(C)C)ccc4c3CCN1C(=O)[C@@H](CC(=O)NCC13CC4CC(CC(C4)C1)C3)C[C@@H]2C(=O)N1CCN(C(=O)C2CC2)CC1 | -2.17% [at 9.22 µM] | 
O=C(c1cccs1)N1CCCC(c2nc(-c3ccc(F)cc3)no2)C1 (stereo not drawn) | -0.305% | 
Cc1cc(C2=NNC(=Nc3ccc(S(=O)(=O)N4CCOCC4)cc3)SC2)c(C)n1CC1CCCO1 (stereo not drawn) |  | 3.66 µM (active)
O=C1CC(C(=O)O)NC(=S)N1 (stereo not drawn) | -8.61% | 
CC(C)NC(=O)Nc1cccc2c1O[C@@H](CN(C)S(=O)(=O)c1ccc(F)cc1)[C@@H](C)CN([C@H](C)CO)C2=O | 16% | 
O=C(NNC(=O)c1ccccc1O)c1ccccc1O |  | 1.64 µM (active)
COc1ccc2oc(N)nc2c1 | -6.24% | 
COc1ccc(Nc2nnc(C)c3ccccc23)cc1 | -1.06% | 
O=C(NCC1(N2CCCCC2)CCCCC1)c1cccc(S(=O)(=O)Nc2ccccc2Cl)c1 | 6.46% | 
O=C(NCc1ccc2c(c1)OCO2)c1cc(F)c(F)cc1Cl | 0.16% | 
O=C(CNC(=O)c1cccnc1)N/N=C/c1cccnc1 | -5.33% | 
Cc1cc(NC(=O)c2cc3ccccc3o2)no1 | -4.96% | 
Cc1ccc(C(=O)NC(=S)NCCN2CCOCC2)cc1 | 0.443% | 
CSc1ncnc2c1ncn2CC(=O)C1CCC2C3CCC4=CC(=O)CCC4(C)C3CCC12C (stereo not drawn) | 5.31% | 
Cn1cnnc1SCc1nnc(-c2ccccc2Br)o1 | -24.9% | 
CCOc1ccc(CCNC(=O)COC(=O)C2CCN(S(=O)(=O)c3ccccc3)CC2)cc1OCC | -32.9% | 
O=C(CC1Nc2ccccc2NC1=O)Nc1ccccc1 (stereo not drawn) |  | 12.6 µM (active)
Cc1ccc(/C=N/NC(=S)NC2CCCCC2)o1 | 24.3% | 

Compound | re-replication activation | Potency
CN(C(=O)COC(=O)Cn1cnc2c1c(=O)n(C)c(=O)n2C)C1(C#N)CCCCC1 | 5.85% | 
CCc1nnc(NC(=O)CCCSc2nc3ccccc3[nH]2)s1 | -4.91% | 
Cc1ccc(C(=O)N/N=C/c2cccc3ccccc23)cn1 | 6.35% | 
COc1cc(C(=O)CCc2ccc3c(c2)OCO3)cc(OC)c1OC | -0.473% | 
O=C(Cc1ccc(NC(=O)C2CCCN(C(=O)CCc3ccccc3)C2)cc1)Nc1ccc(C(=O)N2CCOCC2)cc1 (stereo not drawn) | -31.4% [at 9.22 µM] | 
N#CCc1c(C#N)c(N)nc(N2CCCC2)c1C#N |  | 14.6 µM (active)
O=C1CC[C@@H]2CC3(C[C@@H]4CCN1[C@H]24)Nc1cc([N+](=O)[O-])ccc1NC3=NC1CCCCC1 (stereo partly drawn) | -13.5% | 
COC(=O)c1ccc(CNC(=O)Cn2cc(C)c(=O)[nH]c2=O)cc1 | -7.02% | 
O=C(Cc1ccc([N+](=O)[O-])cc1)NCCc1ccc2c(c1)OCO2 | -3.75% | 
O=C(O)C(CCc1ccccn1)c1ccccc1 (stereo not drawn) | -10% | 
O=C(c1ccc(N2CCOCC2)c([N+](=O)[O-])c1)N1CCN(c2ccccc2F)CC1 | -0.686% | 
O=C(NN1C(=O)C2C(C1=O)C1C=CC2C12CC2)c1ccccc1Cl (stereo not drawn) | -0.766% | 
Cc1nc(Cl)cc(N/N=C/c2ccccc2)n1 | -0.738% | 
CN(C)c1ccc(CSc2ccccc2)cc1 | -9.06% | 
Cc1ccc(CN(C)CC(=O)Nc2cccc([N+](=O)[O-])c2)o1 | 3.11% | 
CCN1CCN(c2cc3nc(C)n(Cc4ccccc4)c(=O)c3cc2NC(=O)c2ccccc2F)CC1 |  | 8.2 µM (active)
FC(F)(F)c1nnc2c3ccccc3c(Cl)nn12 |  | 2.59 µM (active)
O=[N+]([O-])c1cc(Br)c(O)c(/C=N/Nc2nc3ccccc3s2)c1 |  | 3.26 µM (active)
CC(C)(C)NS(=O)(=O)NC(=O)C1=C(N2CCCC2)COC1=O | -8.73% | 
Cc1cc(C(=O)COc2ccc(Br)cc2F)c(C)n1C1CC1 | -11.4% | 
O=C(NCCC(=O)N1O[C@@H]2C=C[C@H]1C2)OCC1c2ccccc2-c2ccccc21 | 0.0882% | 
COc1ccc(C(=O)NCC(=O)N/N=C/c2ccc([N+](=O)[O-])o2)cc1OC |  | 11.6 µM (active)
COC(=O)Cc1nc2c(N)nc(N)nc2[nH]c1=O | -4.14% | 
CC12CCC(C(=O)N(c3cccc(Cl)c3)C1=O)C2(C)C (stereo not drawn) | 18.4% | 
